“And” between values parts separate entries of the source, which are not always exact repeats. Equal entries are not always repeated. About 83,000 compounds went through this panel and 20% of them were active in at least one assay; those are over-represented in the sample as a whole.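 Growth was measured after 48 h exposure to one concentration of compound in 96-well plates. Values under 10 count as active.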 The source made the active and inactive calls.
Experiments:
Test in all cases: NCI-60 one-dose screen, 48 h (100 = growth as untreated, 0 = no growth, -100 = all killed)
Details in all cases: 10 µM unless noted
[1] = tested on: NCI-H23 lung
[2] = tested on: NCI-H226 lung
[3] = tested on: NCI-H322M lung
[4] = tested on: HOP-62 NSCLC
[5] = tested on: NCI-H460 lung
[6] = tested on: HOP-92 NSCLC
[7] = tested on: NCI-H522 lung
[8] = tested on: A549/ATCC NSCLC
[9] = tested on: 786-0 renal
[10] = tested on: COLO 205 colon

Measured: growth

CN1C(=O)/C(=C/c2ccc(C(=O)Nc3ncc(Cc4ccccc4Cl)s3)cc2)SC1=S
inactive: [1] 94.6% | [2] 81.4% | [3] 72.2% | [4] 74.2% | [5] 79.5% | [6] 75.1% | [7] 64.2% | [8] 72.2% | [9] 87.9% | [10] 86.2%

CCCn1nc(C(=O)N2CCCCC2)c2c1CCC(N1CCC(c3ccncc3)CC1)C2 (stereo not given)
inactive: [1] 105% | [2] 116% | [3] 108% | [4] 113% | [5] 110% | [6] 111% | [7] 90.5% | [8] 102% | [9] 101% | [10] 115%

O=C(Nc1ccc(Cl)c(Cl)c1)Nc1ccc(Cl)c(Cl)c1
active: [1] -36.5% and 4.84% | [5] -63.6% and 4.34% | [6] -86.2% and -5.71% | [7] -83.9% and 6.21%
-63.1% (active) and 20.4% (inactive): [9]
inactive: [2] 23.7%
-83.4% (active) and 40.8% (inactive): [4]
-93.6% (active) and 19.2% (inactive): [3]
-86.9% (active) and 17.1% (inactive): [10]
-63% (active) and 17.6% (inactive): [8]

CC[C@H](C)[C@H](NC(=O)[C@@H](N)CCC(N)=O)C(=O)N[C@@H](Cc1ccc(O)cc1)C(=O)N[C@@H](CCCCN)C(=O)N[C@@H](CCCCN)C(=O)N[C@@H](Cc1ccc(O)cc1)C(=O)N[C@@H](CCCNC(=N)N)C(=O)N[C@H](C(=O)N[C@@H](Cc1c[nH]c2ccccc12)C(=O)N[C@@H](Cc1ccc(O)cc1)C(=O)N[C@@H](CCCNC(=N)N)C(=O)N[C@@H](CCCCN)C(=O)N[C@@H](C)C(=O)N[C@@H](Cc1c[nH]c2ccccc12)C(=O)N[C@@H](CCCCN)C(=O)N[C@H](C(=O)N[C@@H](CC(C)C)C(=O)NCC(=O)N[C@@H](CCCCN)C(=O)N[C@H](C(N)=O)C(C)C)C(C)C)[C@@H](C)O
inactive: [2] 53.4% | [3] 23% | [4] 13.3% | [7] 59.4% | [8] 38.7%
active: [1] -15.1% | [5] -4.21% | [6] -21.2% | [9] -57.9% | [10] 0.119%

COc1cc(/C=C2\C(=O)N(CCCCn3c4ccccc4c(=O)c4ccccc43)c3ccccc32)cc(OC)c1O
inactive: [1] 71.6% | [2] 91.5% | [3] 86% | [4] 102% | [5] 60% | [6] 65.7% | [7] 27.4% | [8] 95.4% | [9] 88.3% | [10] 107%

COc1ccc(/C(C)=C(\c2ccc(OCCN3CCCCCC3)cc2)c2ccc(OC(=O)C3CCCCC3)cc2)cc1
active: [1] -74% | [2] -62.4% | [3] 5.75% | [4] -73.4% | [5] -65.6% | [6] -88.9% | [7] -67.6% | [8] -32.9% | [9] -84.2% | [10] -63%

COc1ccc(-c2ccc(-c3ccc(C(=N)N)cn3)o2)cc1Cl
inactive: [1] 69.3% | [2] 81.4% | [3] 77.2% | [4] 67.5% | [6] 36.4% | [7] 59.5% | [8] 21.2%
active: [5] 0.593% | [9] -6.3% | [10] -72.6%

COc1cc2ncnc(Nc3ccc(F)c(Cl)c3)c2cc1OCC(=O)N1CCCCC1
inactive: [1] 91% | [2] 86.8% | [3] 29% | [4] 103% | [5] 95.5% | [6] 81.6% | [7] 33.1% | [8] 67.8% | [9] 78.2% | [10] 96%

COC1=CC(=O)C(OC)=C(O)C1=O
inactive: [1] 99.1% | [2] 102% | [3] 93.8% | [4] 97.9% | [5] 106% | [6] 106% | [7] 96.5% | [8] 105% | [9] 95.7% | [10] 103%

— PubChem BioAssay (NCI)
